Drawing on PubChem BioAssay AID1117273 (Broad Institute, 2014), this text covers inhibition for 7 molecules.

Each structure is given as a SMILES string. Active and inactive are the calls of the source. The rule behind the calls is not given here.

The nature of the experiment: inhibitors of orthopox early gene expression, dose response, cell-based, single fluorophore reporter, dry powder (AID 1117273). To be noted: orthopoxvirus-infected cells, early gene fluorescent reporter; at 10 µM; stronger effect = higher value.
`COc1ccccc1-c1ccc(CN(C)C[C@@H]2Oc3cc(C#C[C@@H](C)O)ccc3S(=O)(=O)N([C@@H](C)CO)C[C@@H]2C)cc1`: the inhibition was -12.9% (inactive). With `C[C@@H](O)C#Cc1ccc2c(c1)O[C@@H](CN(C)Cc1ccc(-c3cccc(Cl)c3)cc1)[C@@H](C)CN([C@@H](C)CO)S2(=O)=O`, the inhibition is 48.5% (inactive).

In the case of `C[C@@H](O)C#Cc1ccc2c(c1)O[C@@H](CN(C)Cc1ccc(-c3ccc(Cl)cc3)cc1)[C@@H](C)CN([C@@H](C)CO)S2(=O)=O`, the inhibition was 17.2% (inactive). The value for `C[C@@H](O)C#Cc1ccc2c(c1)O[C@@H](CN(C)Cc1ccc(-c3ccccc3Cl)cc1)[C@@H](C)CN([C@@H](C)CO)S2(=O)=O` was 59.3% (inactive); that for `Cc1ccccc1-c1ccc(CN(C)C[C@@H]2Oc3cc(C#C[C@@H](C)O)ccc3S(=O)(=O)N([C@@H](C)CO)C[C@@H]2C)cc1` was 63.3% (inactive); that for `Cc1cccc(-c2ccc(CN(C)C[C@@H]3Oc4cc(C#C[C@@H](C)O)ccc4S(=O)(=O)N([C@@H](C)CO)C[C@@H]3C)cc2)c1` was 48% (inactive). The value for `Cc1ccc(-c2ccc(CN(C)C[C@@H]3Oc4cc(C#C[C@@H](C)O)ccc4S(=O)(=O)N([C@@H](C)CO)C[C@@H]3C)cc2)cc1` was 32.5% (inactive).

In general, inhibition refers to the change of the read-out against control, counted positive when it falls.
